# Active and inactive are the calls of the source. Cut-off read from the data, not from the text of the source, unless noted: active = inhibition above about 80%; inactive = the rest.
# What was measured:
# [1] = sensitizers of A549 cells to miR-34 induction, primary screen, imaging, A549 dox-inducible miR-34, nuclei and caspase counts (AID 1347080;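 active = compounds whose cell count with miR-34 switched on is under 0.7 times the count with it off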); conditions: A549 miR-34 inducible, Hoechst nuclei count, 48 h
# [2] = survival rescue of mitochondrial mutant cells in low glucose, primary screen, MELAS cybrids, Rieske KO mouse fibroblasts, CellTiter-Glo (AID 1508586;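 active = mean z-score across replicates of 1.96 or higher in either the MELAS or the Rieske mutant cell line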;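 note: z relative to plate mean and SD of compound and empty wells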)
# [3] = LFS_MB_P medulloblastoma growth inhibition, cell-based, chromothripsis tumors, cisplatin or BGB combos (AID 1671449); conditions: LFS_MB_P medulloblastoma cells;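 note: cells exposed for 96 hours; 0% = vehicle DMSO and 100% = killing by high DMSO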
# [4] = HDN33 neuroblastoma growth inhibition, cell-based, chromothripsis tumors, cisplatin or BGB combos (AID 1671450); conditions: HDN33 neuroblastoma cells, stronger effect = higher value;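 note: cells exposed to compound for four days; 0% = vehicle DMSO and 100% = cell killing by high DMSO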
# [5] = ICB984 medulloblastoma cell growth inhibition, synergistic combos for chromothripsis tumors, cisplatin or BGB combos (AID 1671451; call rule not given here;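 note: cells exposed for 96 hours before readout; 0% = vehicle DMSO and 100% = killing by high DMSO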); conditions: ICB984 medulloblastoma cells, drug combinations, stronger effect = higher value
# [6] = LFS_MB_1R medulloblastoma cell growth inhibition, synergistic combos for chromothripsis tumors, cisplatin or BGB combos (AID 1671452); conditions: LFS_MB_1R medulloblastoma cells, stronger effect = higher value;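 note: cells exposed for 96 hours before readout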
# [7] = HTB85 osteosarcoma cell growth inhibition, synergistic combos for chromothripsis tumors, BGB or cisplatin IC20 combos (AID 1671453); conditions: HTB85 osteosarcoma cells, drug combinations, stronger effect = higher value;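 note: cells exposed for 96 hours before readout; 0% = vehicle DMSO and 100% = high DMSO killing control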
# [8] = CRL2098 osteosarcoma cell growth inhibition, synergistic combos for chromothripsis tumors, BGB or cisplatin IC20 combos (AID 1671454); conditions: CRL2098 osteosarcoma cells, drug combinations, stronger effect = higher value;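 note: cells exposed for 96 h before readout; 0% = vehicle DMSO and 100% = killing by high DMSO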
# [9] = HD-MB03 medulloblastoma cell growth inhibition, synergistic combos for chromothripsis tumors, BGB or cisplatin IC20 combos (AID 1671455; in the data active = inhibition above about 83%;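 note: 0% = vehicle DMSO and 100% = high DMSO as cytotoxic control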); conditions: HD-MB03 medulloblastoma cells, stronger effect = higher value
# [10] = UWB1.289 ovarian carcinoma cell growth inhibition, synergistic combos for chromothripsis tumors, BGB or cisplatin combos (AID 1671456); conditions: UWB1.289 ovarian carcinoma cells, stronger effect = higher value;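 note: cells exposed to compound for four days; 0% = vehicle DMSO and 100% = killing by high DMSO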
# [11] = LFS_MB_2R medulloblastoma cell growth inhibition, synergistic combos for chromothripsis tumors, cisplatin combos (AID 1671457); conditions: LFS_MB_2R medulloblastoma cells, stronger effect = higher value;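 note: cells exposed to compound for four days before readout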
# [12] = MDA-MB-436 breast carcinoma cell growth inhibition, synergistic combos for chromothripsis tumors, BGB or cisplatin combos (AID 1671458; call rule not given here;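 note: cells exposed for 96 hours; 0% = vehicle DMSO and 100% = killing by high DMSO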); conditions: MDA-MB-436 breast carcinoma growth inhibition, drug combinations, stronger effect = higher value
# [13] = UWB1.289_BRCA1 ovarian cancer growth, cell-based, BGB or cisplatin combinations (AID 1671459); conditions: UWB1.289 BRCA1 ovarian carcinoma, drug combinations, stronger effect = higher value
# [14] = human astrocyte viability loss, single and combined drugs, cytotoxicity control for chromothriptic childhood tumor combination screen, cell-based, BGB or cisplatin IC20 combos (AID 1671460); conditions: Human astrocytes, drug combinations, stronger effect = higher value;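 note: cells exposed to compounds for 96 hours before viability readout; 0% = vehicle and 100% = killing control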
# [15] = growth inhibition of BT084 medulloblastoma cells, cell-based, ICGC_MB145, cisplatin and BGB IC40 combos (AID 1671461); conditions: drug combinations, stronger effect = higher value;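 note: cells exposed to drugs for 96 hours; 0% = vehicle DMSO and 100% = high DMSO full killing control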
# [16] = growth inhibition of RCMB18 medulloblastoma cells, cell-based, cisplatin and BGB IC40 combos (AID 1671462); conditions: stronger effect = higher value;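 note: cells exposed to compound for four days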
# [17] = growth inhibition of CRL1545 osteosarcoma cells, cell-based, cisplatin and BGB IC20 combos (AID 1671464); conditions: stronger effect = higher value;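 note: cells exposed to compound for 96 hours before readout; 0% = vehicle DMSO and 100% = high DMSO killing control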
# [18] = hESC survival regulators, cell-based (AID 493140; call rule not given here;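 note: cells exposed to compounds for four days before counting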); conditions: human embryonic stem cell survival screen; stronger effect = higher value
# [19] = liver-stage malaria parasite growth inhibition, primary screen, cell-based, HepG2, luciferase luminescence, HepG2 viability (AID 624349; in the data active = parasite load remaining mostly below about 12%, no sharp cut-off; inactive = mostly above about 10%;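 note: 100% = mean of DMSO negative control wells on the same plate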); conditions: P. berghei liver stage in HepG2, luciferase luminescence, concentration not given here; parasite load remaining: stronger effect = lower value; viability: measured here: HepG2 viability without parasites
# [20] = stronger effect = lower value, cell number ratio, induced over uninduced
# [21] = measured here: relative caspase fold change +Dox/-Dox
# [22] = measured here: total cells with miR-34 induction, stronger effect = lower value
# [23] = measured here: total cells without miR-34 induction
# [24] = MELAS cybrid survival, CellTiter-Glo 48 h, stronger effect = higher value
# [25] = Rieske KO mouse fibroblast survival, CellTiter-Glo 72 h
# [26] = measured here: combination with BGB IC40, at 0.05 µM
# [27] = measured here: with BGB IC20 combination, at 0.5 µM
# [28] = measured here: with cisplatin IC20 combination, at 0.5 µM
# [29] = measured here: combination with cisplatin, at 0.5 µM
# [30] = measured here: combination with cisplatin, at 5 µM
smiles,measurement,setting,value
CC1CN(c2c(F)c(N)c3c(=O)c(C(=O)O)cn(C4CC4)c3c2F)CC(C)N1 (stereo not drawn),fold change,[1]; [20],0.949 (inactive)
same,fold change,[1]; [21],1.47
same,cell count,[1]; [22],8380
same,cell count,[1]; [23],8840
same,z-score,[2]; [24],-0.385 (inactive)
same,z-score,[2]; [25],0.474
same,inhibition,"[3]; at 0.5 µM, stronger effect = higher value",-8.35% (inactive)
same,inhibition,"[3]; measured here: combination with BGB IC20, at 0.005 µM",-4.46%
same,inhibition,"[3]; measured here: combination with BGB IC40, at 0.005 µM",-31.5%
same,inhibition,[3]; [26],-15.2%
same,inhibition,"[3]; measured here: combination with cisplatin, at 0.5 µM, stronger effect = higher value",-6.19%
same,inhibition,"[3]; measured here: combination with cisplatin, at 5 µM, stronger effect = higher value",-16.6%
same,inhibition,"[4]; BGB combo, at 5 µM",12%
same,inhibition,[4]; at 0.5 µM,-0.91% (inactive)
same,inhibition,"[4]; cisplatin combo, at 5 µM",-6.01%
same,inhibition,[4]; [27],11.5%
same,inhibition,[4]; [28],-1.5%
same,inhibition,"[4]; single agent, at 5 µM",6.32%
same,inhibition,"[5]; BGB IC20 combo, at 0.005 µM",-1.67%
same,inhibition,"[5]; BGB IC40 combo, at 0.005 µM",11%
same,inhibition,"[5]; BGB IC40 combo, at 0.05 µM",-1.88%
same,inhibition,[5]; at 0.5 µM,7.87% (inactive)
same,inhibition,"[5]; cisplatin combo, at 0.05 µM",-1.88%
same,inhibition,"[5]; cisplatin combo, at 0.5 µM",11.3%
same,inhibition,"[5]; cisplatin combo, at 5 µM",13.8%
same,inhibition,"[5]; measured here: 5 uM single agent, at 5 µM",-29.6%
same,inhibition,[6]; at 0.5 µM,-11.6% (inactive)
same,inhibition,[6]; [26],17.7%
same,inhibition,[6]; [29],-11.6%
same,inhibition,[6]; [30],6.53%
same,inhibition,[7]; at 0.5 µM,-1.44% (inactive)
same,inhibition,"[7]; measured here: with BGB IC20, at 0.5 µM",-7.64%
same,inhibition,"[7]; measured here: with BGB IC20, at 5 µM",3.84%
same,inhibition,"[7]; measured here: with cisplatin IC20, at 0.5 µM",-9.9%
same,inhibition,"[7]; measured here: with cisplatin IC20, at 5 µM",-0.774%
same,inhibition,"[7]; single agent, at 5 µM",7.58%
same,inhibition,[8]; at 0.5 µM,10.8% (inactive)
same,inhibition,"[8]; measured here: combination with BGB at IC20, at 0.5 µM",-2.31%
same,inhibition,"[8]; measured here: combination with cisplatin at IC20, at 0.5 µM",38.8%
same,inhibition,[9]; at 0.5 µM,-2.01% (inactive)
same,inhibition,"[9]; measured here: combo with BGB at IC20, at 0.5 µM",-4.41%
same,inhibition,"[9]; measured here: combo with cisplatin at IC20, at 0.5 µM",2.33%
same,inhibition,[10]; at 0.5 µM,8.04% (inactive)
same,inhibition,"[10]; measured here: inhibition with BGB combination, at 0.05 µM",0.724%
same,inhibition,"[10]; measured here: inhibition with cisplatin combination, at 0.05 µM",-2.03%
same,inhibition,[11]; at 0.5 µM,-6.3% (inactive)
same,inhibition,[11]; [29],-7.26%
same,inhibition,[11]; [30],2.01%
same,inhibition,[12]; at 0.5 µM,-9.1% (inactive)
same,inhibition,"[12]; measured here: BGB combination, at 0.5 µM",-2.77%
same,inhibition,"[12]; measured here: BGB combination, at 5 µM",-17.3%
same,inhibition,"[12]; measured here: cisplatin combination, at 0.5 µM",-22.6%
same,inhibition,"[12]; measured here: cisplatin combination, at 5 µM",-5.2%
same,inhibition,"[13]; BGB combination, concentration series, at 5 µM",10.9%
same,inhibition,[13]; at 0.5 µM,7.45% (inactive)
same,inhibition,"[13]; cisplatin combination, concentration series, at 5 µM",7.13%
same,inhibition,[14]; at 0.5 µM,-1.22% (inactive)
same,inhibition,"[14]; measured here: combo with BGB IC20, at 0.5 µM",2.7%
same,inhibition,"[14]; measured here: combo with cisplatin IC20, at 0.5 µM",-10.7%
same,inhibition,[15]; at 0.5 µM,-22.6% (inactive)
same,inhibition,"[15]; cisplatin combination, at 0.5 µM",-28.7%
same,inhibition,"[15]; cisplatin combination, at 5 µM",-70.7%
same,inhibition,"[15]; measured here: BGB IC40 combination 0.05 uM, at 0.05 µM",2.3%
same,inhibition,"[15]; single agent, at 5 µM",-7.96%
same,inhibition,[16]; at 0.5 µM,-6.55% (inactive)
same,inhibition,"[16]; cisplatin combo, at 5 µM",2%
same,inhibition,"[16]; measured here: BGB IC40 combination, at 0.05 µM",11.2%
same,inhibition,[16]; [29],-22.2%
same,inhibition,"[16]; single agent, at 5 µM",-18.8%
same,inhibition,[17]; at 0.5 µM,-2.34% (inactive)
same,inhibition,[17]; [27],14.7%
same,inhibition,[17]; [28],-10.9%
same,inhibition,"[17]; single agent, at 0.05 µM",39.2%
same,inhibition,"[17]; single agent, at 5 µM",26.7%
Cc1cc(C(=O)NNCc2ccccc2)no1,survival,[18],3.33 (inactive)
same,parasite load remaining,[19],129% (inactive)
same,viability,[19],100%
same,fold change,[1]; [20],0.777 (inactive)
same,fold change,[1]; [21],1.27
same,cell count,[1]; [22],8090
same,cell count,[1]; [23],10400
same,z-score,[2]; [24],0.697 (inactive)
same,z-score,[2]; [25],0.109

# From PubChem BioAssay
